Assay outcomes deposited in PubChem by National Center for Advancing Translational Sciences (NCATS).
KB-3-1 cytotox = qHTS assay for MDR1-selective chemotherapeutics: Primary screen using the parental adenocarcinoma cell KB-3-1; KB-3-1 viability, CellTiter-Glo ATP luminescence, 72 h; Potency, µM (series often up to 46.1 µM), hits mostly cytotoxic; 400,000 tested, 1.4% active; AID 1347075, 2019; also: % is scaled to controls: 0 for no effect and ±100 for the full control effect; nearly all actives have a fitted effect of over 60% in size
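KB-3-1 parental drug-naive adenocarcinoma cells in DMEM/10% FBS, incubated 72 h at 37 C with pin-transferred compounds across a concentration series. Viability by CellTiter-Glo luminescence; concentration-response curves fitted after normalization.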
SW480 rereplic = A quantitative high throughput screen for small molecules that induce DNA re-replication in SW480 colon adenocarcinoma cells; SW480 DNA re-replication, Hoechst DNA content imaging, 48 h; Potency, µM (series often up to 46.1 µM), for the others: top-dose re-replication activation, most hits filed as activators; 340,000 tested, 1.8% active; AID 624297, 2012; also: % of control where 0% means no effect; nearly all actives have a fitted effect of over 55% in size
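Compounds, transferred as 23 nL by pin tool, were incubated with cells for 48 hr; DNA content per nucleus was then quantified by Hoechst staining and fluorescence plate imaging.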
KB-V1 MDR tox = qHTS assay for MDR1-selective chemotherapeutics: Primary screen using the drug-selected MDR subline cells KB-V1. KB-V1 MDR cells viability, CellTiter-Glo, 72 h. Potency, µM (series often up to 46.1 µM), usual class: cytotoxic. 400,000 tested, 3.4% active; also: % is scaled to controls: 0 for no effect and ±100 for the full control effect; nearly all actives have a fitted effect of over 60% in size
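Cytotoxicity toward P-gp-expressing KB-V1 cells was determined as loss of CellTiter-Glo luminescence after 72 h at 37 degrees C. Compounds were tested in quantitative HTS format across a concentration range, with curves fitted to normalized data.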
HT1080NT lethal = qHTS for induction of synthetic lethality in tumor cells producing 2HG: qHTS for the HT-1080-NT fibrosarcoma cell line; AID 686970, 2013; HT-1080-NT fibrosarcoma viability, CellTiter-Glo ATP luminescence, 48 h; Potency, µM (highest dose often 46.1 µM), without a hit: at the top dose activity, negative = less viability, hits mostly cytotoxic; 360,000 tested, 1.6% active;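 also: NT is the 2HG producing partner of a matched IDH1 knockdown line; 0% = DMSO-treated cells and -100% = media-only wells without cells; nearly all actives have a fitted effect of over 55% in size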
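Viability of the 2HG-overproducing fibrosarcoma line after 48 hours of compound exposure at 37 degrees C was determined by luminescence with CellTiter-Glo, and concentration-effect curves were then fitted and categorized.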
MCF10A rereplic = A quantitative high throughput screen for small molecules that induce DNA re-replication in MCF 10a normal breast cells | MCF 10A DNA re-replication, Hoechst nuclear intensity, 48 h | Potency, µM (titrated, usually from 46.1 µM), without a hit: top-dose activity, positive = re-replication, actives largely listed as activators | 350,000 tested, 2.9% active; also: % of control where 0% means no effect; nearly all actives have a fitted effect of over 50% in size
HT1080 IDH1KD tx = qHTS for induction of synthetic lethality in tumor cells producing 2HG: qHTS for the HT-1080-IDH1KD cell line. HT-1080 IDH1 knockdown viability, ATP luminescence, 48 h. Potency, µM (series often up to 46.1 µM), for the others: at the highest dose activity, negative = toxicity, usual class: cytotoxic. 360,000 tested, 2% active. AID 686971, 2013;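 also: 0% = DMSO wells and -100% = cell-free medium wells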
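Luminescent ATP read-out (CellTiter-Glo, 10 min at room temperature) after 48 h compound exposure at 37 °C gave viability of IDH1-knockdown HT-1080 cells. Activity was normalised to DMSO and cell-free wells, then fitted as concentration-response curves.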
* hit, by the source's call; i = inactive; u = inconclusive; x = not tested or not shown; ! = a repeat was not active. Shown are actives, neighbours in structure and some others; about 8% of the full set was active somewhere. Calls follow the shape of the dose curve; as a rule, active = well fitted curve in the direction sought with a large enough effect; inconclusive = small, poorly fitted or top-dose-only effect, or another doubt; inactive = no such curve, though single readings can be large; an effect the other way counts as inactive or inconclusive. Potency is read from the fitted curve at half-maximal effect.

SMILES	KB-3-1 cytotox	SW480 rereplic	KB-V1 MDR tox	HT1080NT lethal	MCF10A rereplic	HT1080 IDH1KD tx
CC(C)CSC1=NSC2=NC(=O)/C(=C\c3cccs3)C(=N)N12	u	10%	u	-1%	21µM*	-14%
CC(C)(C)N=C1NN=C(c2cc3ccccc3o2)CS1	i	12µM*	u	-11%	u	5%
COc1ccc(-c2cc(C)no2)cc1S(=O)(=O)NC(C)C	i	x	i	x	x	x
CCn1c(=S)[nH]c2sc3c(c2c1=O)CCCC3	i	-1%	i	-20%	12%	u
Cc1cc(C)n(CCc2nc(-c3cc4ccccc4o3)cs2)n1	i	1%	16µM*	2%	20%	6%
Oc1ccccc1-c1nc(N2CCCC2)c2ccccc2n1	i	-4%	i	12%	2%	13%
CN1CCC(N(C)S(=O)(=O)c2ccc(NC(=O)COc3ccc(Br)cc3Cl)cc2)CC1	u	-30%	u	16µM*	u	18µM*
CCOC(=O)C[C@H]1c2ccccc2S(=O)(=O)N1Cc1cccc(C(F)(F)F)c1	16µM*!	-9%	10µM*!	0%	u	0%
O=C(Nc1cccc(Cl)c1)OCCOC(=O)Nc1cccc(Cl)c1	i	24%	i	u	u	23µM*
COc1cc(O)ccc1C1CC(=O)Nc2c1c(=O)nc(SCc1ccccc1C)n2C (centres undefined)	i	x	i	x	x	x
Cc1cccc(-c2nn3c(=O)cc(CN4CCN(C(=O)c5ccccc5Br)CC4)nc3s2)c1	i	x	i	x	x	x
Cc1ccccc1N(CC(=O)NC1CCCC1)C(=O)c1oc(C(C)(C)C)cc1C	i	u	16µM*	-6%	u	2%
Cc1csc(NC(=O)c2ccc(S(=O)(=O)N3CCCC3)cc2)n1	i	1%	i	-1%	9%	2%
CCOC(=O)C(CC)Sc1ncnc2sc3c(c12)CCCC3 (centres undefined)	i	x	i	x	x	x
COc1ccccc1-c1cc(NC(C)=O)c2ncc(-c3ccccc3)n2c1	i	x	u	23µM*	x	u
Cc1cc(C(=O)COC(=O)c2ccc[nH]c2=O)c(C)n1-c1ccc(F)cc1	i	-29%	18µM*	-2%	-10%	13%
CSc1cccc(NC(=O)C2CCCN(c3ncnc4c3nc3n4CCCCC3)C2)c1 (centres undefined)	u	2%	15µM*	2%	10%	5%
CC(=O)c1cccc(S(=O)(=O)N2CCN(c3ccccc3F)CC2)c1	i	-51%	i	-20%	1%	0%
